Measurements as given in the supplement of paper PMC4954754.
± gives the uncertainty stated by the source.

system: HEK293T-Rex XBP1-RLuc; assay: XBP1-RLuc splicing reporter activation, triplicate, relative to 500 nM thapsigargin (% of thapsigargin); higher = stronger IRE1/XBP1s reporter activation; conditions: 6.8 µM; 18 h; screen: confirmation
Experimental: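 HEK293T-Rex cells stably expressing the ERSE-firefly luciferase (BiP promoter, ATF6-preferring) or XBP1-splicing Renilla luciferase (IRE1/XBP1s) reporter, 1536-well plates, compound at 6.8 µM for 18 hr at 37 °C; luminescence read […] and expressed as % activation = 100*(compound - median DMSO)/(median 500 nM thapsigargin - median DMSO). Primary screen was single-pass; confirmation screen in triplicate (mean ± SD).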

Structure (SMILES)	XBP1-RLuc splicing reporter activation
C/C=C(/C)C(=O)O[C@H]1C(C)=C2[C@H]([C@@H]1OC(=O)CCCCCCC)[C@@](C)(OC(C)=O)C[C@H](OC(=O)CCC)[C@@]1(O)[C@H]2OC(=O)[C@@]1(C)O	104
CC(=O)NC1C(OC2OC(CC(O)C3OC(n4ccc(=O)[nH]c4=O)C(O)C3O)C(O)C(O)C2NC(=O)/C=C\CCCCCCCCCC(C)C)OC(CO)C(O)C1O (stereo not given)	61.23 ± 0.33
CNc1ccc2oc(C[C@H]3O[C@@]4(CC[C@H]3C)O[C@H]([C@H](C)C(=O)c3ccc[nH]3)[C@H](C)C[C@H]4C)nc2c1C(=O)O	50 ± 2.1
O=C(CCCN1CCC2(CC1)C(=O)NCN2c1ccccc1)c1ccc(F)cc1	202 ± 6.1
O=C(CCCN1CCC2(CC1)C(=O)N(Cc1cccc(F)c1)CN2c1ccccc1)c1ccc(F)cc1	185 ± 9.3
